Reference: PubChem BioAssay AID504773 (Broad Institute, 2011)
Potency and affinity values are given separately. The source made the active and inactive calls.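 The calls were made as follows: active = polarization signal falls with dose and the fitted half-maximal concentration is at or below ten times the sample's top valid dose; inconclusive = flat curve at 30 to 70% inhibition, or poor fit; inactive = signal rises, flat within 30%, or potency beyond limit.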

Target: Golgi-associated PDZ and coiled-coil motif-containing protein (Homo sapiens) (UniProt Q9HD26)
Assay: CAL PDZ peptide-binding inhibitors, dose response, biochemical, fluorescence polarization, Cerulean-tagged CAL PDZ, cherry-picks (AID 504773)
Details: 1 h; series mostly up to 50 µM

outcome, inactive:
CCOCCCNC(=O)c1ccc2c(=O)n(Cc3ccc4c(c3)OCO4)c(=S)[nH]c2c1
CSc1ccccc1NC(=O)c1ccccc1
CCc1ccc(C2CC(=O)N(c3cccc(F)c3)C3=C2C(=O)OC3)cc1 (configuration not stated)
CCCCN(CCCC)CCNC(=O)c1ccc2nc(-c3ccccc3NC(C)=O)c(=O)[nH]c2c1
COc1ccc(/C=C2\N=C(c3ccc(C)cc3)OC2=O)cc1
CCOc1ccc(S(=O)(=O)N2CCCCC2)c(C)c1C
COc1ccc(-n2c(=S)[nH]c3c(sc(=S)n3-c3ccccc3)c2=O)c(OC)c1
CC(NS(=O)(=O)c1ccc(Cl)c(Cl)c1)C(=O)OCC(=O)Nc1ccc2c(c1)OCO2 (configuration not stated)
Cc1ccc(-c2nc3ccccc3c(=O)o2)cc1
CCCn1nnnc1NCc1cc(Br)ccc1OC
O=C(Nc1nccs1)c1ccc(F)c(S(=O)(=O)N2CCOCC2)c1
O=C(c1cc2cc([N+](=O)[O-])ccc2oc1=O)N1CCN(C2CCCCC2)CC1
Cc1c(Cl)c(C(=O)N2CCCC2)nn1C
COc1ccc(Nc2cccccc2=O)cc1
FC(F)(F)Oc1ccc(NC(=S)NCCCN2CCOCC2)cc1
CCNS(=O)(=O)c1ccc(CCC(=O)N2CCCC2)cc1
COc1ccc(-c2nc3ccccc3o2)cc1OC
Cc1cccc(N(Cc2cc(=O)[nH]c3ccccc23)C(=O)C(C)C)c1
Cc1ccc(S(=O)(=O)N2CCN(CCC#N)CC2)cc1
O=C(Nc1nc2ccccc2[nH]1)c1cc2ccccc2o1
COc1ccc(C(=O)N2CCCc3ccccc32)cc1Br
COc1cc(NS(=O)(=O)c2ccc(NC(=S)Nc3ccccc3)cc2)nc(OC)n1
CC1CCCC(C)N1/N=C/c1ccc(N(C)C)cc1 (configuration not stated)
COCCN(C(=S)Nc1ccccc1OC)C1CCN(C(C)C)CC1
CC12CNCC(C)(CN(C3(O)C(=O)Nc4ccc(Br)cc43)C1)C2=O (configuration not stated)
Cc1ccc(-c2[nH]c3ccccc3c2SCCN)cc1
Cc1ccccc1CN(C)C(C)C(=O)Nc1ccccc1F (configuration not stated)
Cc1ccc(S(=O)(=O)N2CCN(C(=O)N(C)C)CC2)cc1
CN(C)c1ccc(C(=O)OCC(=O)NC2CCCCCC2)cc1
Cc1ccc2nc(NS(C)(=O)=O)sc2c1
O=C(COc1ccccc1)N1CCCCCCC1
O=C(Nc1ccccc1Cl)Nc1cccnc1Cl
CCN(CC)S(=O)(=O)c1ccc(/C=C/C(=O)OCC(=O)N(C)C)cc1
Cc1cccc(N=Nc2c(O)[nH]c3ccc(F)cc23)c1
Cc1cc(C)nc(/N=C(\N)N2CCc3ccccc32)n1
C=CCOC(=O)C1=C(C)Nc2nc3ccccc3n2C1c1ccncc1 (configuration not stated)
O=C(O)c1ccc(Oc2cc(Oc3ccc(C(=O)O)cc3)cc([N+](=O)[O-])c2)cc1
